Measured values taken from PubChem BioAssay (NCATS).
Results filed as inconclusive are left out. A number with no mark means an inactive call. The source made the active and inactive calls. Calls come from the whole dose curve; as a rule, active = well fitted curve in either direction with a large enough effect (not every such curve was filed as active); inconclusive = small, poorly fitted or top-dose-only effect, or another doubt; inactive = flat fitted curve, though single readings scatter.

Test: Stat Signaling Pathway (AID 446)
Conditions: ME-180 (cervical carcinoma) SIE beta-lactamase reporter, IL-6 stimulated, 5 h; series mostly up to 38 µM
Method: NCGC Assay Overview: The IL-6/STAT signaling pathway was assayed in ME-180 cervical carcinoma cells by a beta-lactamase reporter gene controlled by a STAT Inducible Element (SIE). This reporter is induced by IL-6 at 40 pM AC50 and inhibited by the pan JAK inhibitor, 2-(1,1-Dimethylethyl)-9-fluoro-3,6-dihydro-7H-benz[h]-imidaz[4,5-f]isoquinolin-7-one, at approximately 10 nM AC50. Plated cells were incubated overnight and on the following day, stimulated with 40 pM IL-6 for 5 hrs. The assay was screened at the AC50 of IL-6 activation to identify both inhibitors and activators of IL-6/STAT signaling.
NCGC Assay Protocol Summary: Cells were trypsinized, washed in assay medium (AM, OPTI MEM with 0.5% fetal bovine serum, 0.1 mM nonessential amino acids, 1 mM sodium pyruvate, 10mM HEPES pH 7.3, 100U/ml penicillin, and 100 ug/ml streptomycin) and suspended at 6 x 10e5/ml in AM. Approximately […] cells in 5 uL/well was dispensed into 1536 well plates and the cells were incubated overnight at 37 C. 23 nL of compound were delivered by a pin tool and 1 uL of IL-6 (40 pM final concentration in AM) was added. After centrifugation at 1000 rpm for less than a minute, plates were incubated at 37C for 5 hrs. One uL of detector mix (LiveBLAzerTM, Invitrogen) was added, the plates incubated at room temperature for 2.5 hrs, and fluorescence intensity at 460 and 530 nm emission was measured at 405 nm excitation by an Envision (Perkin Elmer) or Safire II (Tecan). Data were normalized by GeneData to the controls for AC90 stimulation (300 pM IL-6) and to AC90 inhibition (125 nM Jak inhibitor, 40 pM IL-6 in AM).
% is set by controls: 0 for no effect and ±100 for the full control effect.

| Compound | outcome | activity, negative = inhibition |
| --- | --- | --- |
| CN(C)[C@@H]1C(=O)C(C(N)=O)=C(O)[C@@]2(O)C(=O)C3=C(O)c4c(O)ccc(Cl)c4[C@@](C)(O)C3C[C@@H]12 (stereo not given in full) | inactive | – |
| Cc1o[nH]c(=O)c1C[C@H](N)C(=O)O | inactive | – |
| COc1ccc2c(c1)[nH]c1c(C)nccc12 | inactive | – |
| O=C1CC[C@@]2(O)[C@H]3Cc4ccc(O)c5c4[C@@]2(CCN3CC2CC2)[C@@H]1O5 | inactive | – |
| S=C=Nc1cccc(C2(N3CCCCC3)CCCCC2)c1 | inactive | – |
| COC(=O)c1cc2c(cn1)[nH]c1ccccc12 | inactive | – |
| Oc1ccc2c3c1O[C@H]1c4[nH]c5ccccc5c4C[C@]4(O)[C@H](C2)N(CC2CC2)CC[C@@]314 | inactive | – |
| N[C@H](CP(=O)(O)O)C(=O)O | inactive | – |
| C[C@@H](Cc1ccc(OCC(=O)O)cc1)NC[C@H](O)c1cccc(Cl)c1 | inactive | – |
| CN1CC[C@@]23CCCC[C@@H]2[C@@H]1Cc1ccc(O)cc13 | inactive | – |
| N[C@@H](CCP(=O)(O)O)C(=O)O | – | 11.7% [at 7.69 µM] |
| c1ccc2c(c1)OC[C@@H](C1=NCCN1)O2 | inactive | – |
| O=C1NCN(c2ccccc2)C12CCN(C[C@H]1COc3ccccc3O1)CC2 | inactive | – |
| c1cncc([C@@H]2CCCCN2)c1 | inactive | – |
| CN1[C@@H]2CC[C@H]1CC(O[C@@H](c1ccccc1)c1ccc(Cl)cc1)C2 (stereo not given in full) | inactive | – |
| COc1ccc(CNC(=O)/C=C\c2ccc3[nH]cc(CCN(C)C)c3c2)cc1 | inactive | – |
| NC[C@@H](CC(=O)O)c1ccc(Cl)cc1 | inactive | – |
| CN1C(=O)CCS(=O)(=O)[C@H]1c1ccc(Cl)cc1 | inactive | – |
| C/C(O)=C(/C#N)C(=O)Nc1cc(Br)ccc1Br | inactive | – |
| CN(C)Cc1c[nH]c2ccccc12 | inactive | – |

| Compound | outcome | activity, negative = inhibition |
| --- | --- | --- |
| COc1ccc(-n2nc(C(F)(F)F)cc2-c2ccc(Cl)cc2)cc1 | inactive | – |
| c1cncc(C2=NCCC2)c1 | inactive | – |
| CCCC(=O)OCC[N+](C)(C)C | inactive | – |
| CNCCc1c[nH]c2ccccc12 | inactive | – |
| N#CC(C#N)=Cc1ccc([N+](=O)[O-])c(O)c1 | inactive | – |
| C[C@]12N[C@@H](Cc3ccccc31)c1ccccc12 | inactive | – |
| CCOC(=O)c1cc2c(cn1)[nH]c1ccccc12 | inactive | – |
| Clc1ccc(COC(Cn2ccnc2)c2ccc(Cl)cc2Cl)c(Cl)c1 (stereo not given) | inactive | – |
| CN1CCN(C(=O)O[C@@H]2c3nccnc3C(=O)N2c2ccc(Cl)cn2)CC1 | inactive | – |
| CCOC(=O)c1ncn2c1[C@H]1CCCN1C(=O)c1cc(OC)ccc1-2 | inactive | – |
| O=C(Cc1ccc(Cl)c(Cl)c1)N1CCCC[C@H]1CN1CCCC1 | inactive | – |
| COc1ccc2[nH]cc(CCN(C)C)c2c1 | inactive | – |
| CN(C(=O)Cc1ccc(Cl)c(Cl)c1)[C@@H](CN1CCCC1)c1cccc(OCC(=O)O)c1 | inactive | – |
| N[C@H](CCCCCP(=O)(O)O)C(=O)O | inactive | – |
| C[C@H](N)Cc1cnc[nH]1 | inactive | – |
| C[C@H](N)Cc1c[nH]c2ccc(OCc3cccs3)cc12 | inactive | – |
| c1ccc2c3c([nH]c2c1)CNCC3 | inactive | – |
| COc1ccn(C)c(=O)c1C#N | inactive | – |
| CN1CCN(C(=O)OC2c3nccnc3C(=O)N2c2ccc(Cl)cn2)CC1 (stereo not given) | inactive | – |
| C=CCN1CC[C@]23c4c5ccc(O)c4O[C@@H]2C(=O)CC[C@]3(O)[C@H]1C5 | inactive | – |
